We go through 34 molecules from PubChem BioAssay (NCATS).

Records with an inconclusive call do not appear. The source made the active and inactive calls. Calls follow the shape of the dose curve; as a rule, active = well fitted curve in the direction sought with a large enough effect; inconclusive = small, poorly fitted or top-dose-only effect, or another doubt; inactive = no such curve, though single readings can be large; an effect the other way counts as inactive or inconclusive.

For assay [1], the target named is N-terminal Xaa-Pro-Lys N-methyltransferase 1 (Homo sapiens) (UniProt Q9BV86). In words: qHTS Assay for Inhibitors of N-terminal methyltransferase 1 (NTMT1): LOPAC validation of the NTMT1 SAHH-coupled ThioGlo3 Assay (AID 1347143).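 Also: SAH from peptide methylation measured as thiol fluorescence via SAHH coupling and ThioGlo3; nearly all actives have a fitted effect of over 70% in size.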 In short, it runs like this:
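Steps: dispense 125nM NTMT1; pin-transfer test compounds at several concentrations, with 1uM RCC1-6 peptide as control; incubate 1 min; start with reagent holding 100uM SAM, 10uM SAHH, 15uM ThioGlo3; read at 0 and 30 min.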
A general note: In qHTS, concentration-response curves come from the screen itself.

In the next assay the target is Furin (Homo sapiens) (UniProt P09958). In words: Furin counterscreen qHTS for Zika virus inhibitors (AID 1347149). Also: nearly all actives have a fitted effect of over 70% in size. In short, it runs like this:
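Counterscreen measures cleavage of 2 microM BOC-RVRR-AMC, below its ~15 microM Km, by 5 nM full-length human furin at pH 7.0 after a 15-min compound preincubation. Inhibition derives from the 15-min fluorescence increase at 37C.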
A general note: A counterscreen serves to expose hits that act by an unwanted route or on another target.

Assay [2] relates to Zika virus NS2B-NS3 protease (unlinked). Nature of the assay: Optimization of GU AMC qHTS for Zika virus inhibitors: Unlinked NS2B-NS3 protease assay (AID 1347151). Also: nearly all actives have a fitted effect of over 80% in size. In short, it runs like this:
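Noncovalent complex of NS2B hydrophilic domain and NS3 protease domain, 25 nM final, in 10 mM Tris-HCl pH 8.0, 0.01% Tween 20. AMC fluorescence change over 15 min at room temperature was fitted to a 4-parameter Hill equation.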

The test system of assay [3] is Zika virus NS2B-NS3 protease (linked construct). In words: Confirmatory screen NINDS AMC qHTS for Zika virus inhibitors (AID 1347152). Also: nearly all actives have a fitted effect of over 70% in size. In short, it runs like this: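 Purified NS2B-NS3 protease with NS2B hydrophilic domain linked to NS3 protease domain by flexible linker, 1 nM final in 10 mM Tris-HCl pH 8.0, 0.01% Tween 20. Compounds preincubated 15 min, room temperature; Bz-Nle-KRR-AMC 10 microM (Km 18.3 µM); 15-min fluorescence change, 4-parameter Hill fit.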

The test system of assay [4] is Zika virus NS2B-NS3 protease (unlinked complex). Nature of the assay: Confirmatory screen GU AMC qHTS for Zika virus inhibitors (AID 1347153). Also: nearly all actives have a fitted effect of over 70% in size. In short, it runs like this: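 Unlinked enzyme 25 nM, Tris pH 8.0/0.01% Tween 20; cpd 15 min RT, dark; + AMC substrate 10 µM (Km 18.3 µM); 340/450 nm read at t0 and 15 min; % inhibition → 4-param fit.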
Assay [5] can be described thus: qHTS of pediatric cancer cell lines to identify multiple opportunities for drug repurposing: Confirmatory screen for DAOY cells (AID 1347114). Also: nearly all actives have a fitted effect of over 65% in size. As to conditions: DAOY medulloblastoma cells viability, cytotoxicity qHTS. In short, it runs like this: (§1)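 Viability measured as metabolically active cells via CellTiter-Glo luminescence following 48 hours of compound exposure, 11-point dilutions in confirmatory testing. 500-1,000 cells/well plated 5 hours before dosing; controls were DMSO and 2.3 µM bortezomib.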

A short description of assay [6]: qHTS of pediatric cancer cell lines to identify multiple opportunities for drug repurposing: Confirmatory screen for NB-EBc1 cells (AID 1347115).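 Also: cells exposed to compound for 48 h before the viability read; nearly all actives have a fitted effect of over 45% in size.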 The settings on record: NB-EBc1 neuroblastoma cells, viability (cytotoxicity). In short, it runs like this:
(§2)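 Viability after 48 h compound treatment at 37C, 500-1,000 cells/well, read as ATP luminescence with CellTiter-Glo. Primary screens used 11-point (MIPE, 0.78 nM-46 µM) or 8-point (NPC, 0.59 nM-46 µM) final concentrations; follow-up screens used 11-point dilutions.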

Assay [7] is described as follows: qHTS of pediatric cancer cell lines to identify multiple opportunities for drug repurposing: Confirmatory screen for SJ-GBM2 cells (AID 1347116). Also: nearly all actives have a fitted effect of over 60% in size. As to conditions: SJ-GBM2 glioblastoma cells, viability. In short, it runs like this: as §1
A short description of assay [8]: qHTS of pediatric cancer cell lines to identify multiple opportunities for drug repurposing: Confirmatory screen for BT-37 cells (AID 1347117). Also: nearly all actives have a fitted effect of over 55% in size. The settings on record: BT-37 pediatric cancer cells, viability. In short, it runs like this: as §2
A short description of assay [9]: qHTS of pediatric cancer cell lines to identify multiple opportunities for drug repurposing: Confirmatory screen for TC32 cells (AID 1347118).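 Also: cells exposed to compound for 48 h before the read; nearly all actives have a fitted effect of over 65% in size.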 As to conditions: TC32 Ewing sarcoma cells viability qHTS. In short, it runs like this: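 Measured quantity: luminescence from CellTiter-Glo, reflecting metabolically active TC32 cells following 48 h of compound. Curves came straight from multi-point titrations, with 8 or 11 points in primary and 11 in confirmatory screening.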

Assay [10] is described as follows: qHTS of pediatric cancer cell lines to identify multiple opportunities for drug repurposing: Confirmatory screen for MG 63 (6-TG R) cells (AID 1347119). Also: nearly all actives have a fitted effect of over 55% in size. The settings on record: MG-63 (6-TG resistant) osteosarcoma viability. In short, it runs like this:
as §2

The nature of assay [11]: qHTS of pediatric cancer cell lines to identify multiple opportunities for drug repurposing: Confirmatory screen for control Hh wild type fibroblast cells (AID 1347121). Also: nearly all actives have a fitted effect of over 70% in size. As to conditions: viability qHTS. In short, it runs like this:
as §2

Assay [12] can be described thus: qHTS of pediatric cancer cell lines to identify multiple opportunities for drug repurposing: Confirmatory screen for U-2 OS cells (AID 1347122). Also: nearly all actives have a fitted effect of over 65% in size. As to conditions: U-2 OS osteosarcoma cell viability. In short, it runs like this: as §2
The nature of assay [13]: qHTS of pediatric cancer cell lines to identify multiple opportunities for drug repurposing: Confirmatory screen for Rh41 cells (AID 1347123).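 Also: 48 h compound exposure; nearly all actives have a fitted effect of over 60% in size.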 As to conditions: Rh41 rhabdomyosarcoma cells, viability/cytotoxicity qHTS. In short, it runs like this:
as §2

A short description of assay [14]: qHTS of pediatric cancer cell lines to identify multiple opportunities for drug repurposing: Confirmatory screen for RD cells (AID 1347124).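 Also: cells exposed to compound for 48 h before viability readout; nearly all actives have a fitted effect of over 65% in size.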 As to conditions: RD rhabdomyosarcoma cell viability. In short, it runs like this: as §2
The nature of assay [15]: qHTS of pediatric cancer cell lines to identify multiple opportunities for drug repurposing: Confirmatory screen for Rh18 cells (AID 1347125). Also: nearly all actives have a fitted effect of over 55% in size. As to conditions: Rh18 rhabdomyosarcoma cells, viability. In short, it runs like this:
as §2

The nature of assay [16]: qHTS of pediatric cancer cell lines to identify multiple opportunities for drug repurposing: Confirmatory screen for Rh30 cells (AID 1347126). Also: nearly all actives have a fitted effect of over 55% in size. The settings on record: Rh30 rhabdomyosarcoma cell viability. In short, it runs like this:
as §2

Assay [17] is described as follows: qHTS of pediatric cancer cell lines to identify multiple opportunities for drug repurposing: Confirmatory screen for Saos-2 cells (AID 1347127). Also: nearly all actives have a fitted effect of over 60% in size. The settings on record: Saos-2 osteosarcoma cell viability. In short, it runs like this: as §2
Assay [18] is described as follows: qHTS of pediatric cancer cell lines to identify multiple opportunities for drug repurposing: Confirmatory screen for OHS-50 cells (AID 1347128). As to conditions: OHS-50 osteosarcoma cells viability. In short, it runs like this: as §2
The nature of assay [19]: qHTS of pediatric cancer cell lines to identify multiple opportunities for drug repurposing: Confirmatory screen for SK-N-SH cells (AID 1347129).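 Also: cells exposed to compound for 48 h before viability read; nearly all actives have a fitted effect of over 60% in size.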 As to conditions: SK-N-SH neuroblastoma cell viability. In short, it runs like this: as §2
Potency is read from the fitted curve at half-maximal effect.

Chain of N-terminal Xaa-Pro-Lys N-methyltransferase 1 (Homo sapiens) (Q9BV86 whole entry, looked up): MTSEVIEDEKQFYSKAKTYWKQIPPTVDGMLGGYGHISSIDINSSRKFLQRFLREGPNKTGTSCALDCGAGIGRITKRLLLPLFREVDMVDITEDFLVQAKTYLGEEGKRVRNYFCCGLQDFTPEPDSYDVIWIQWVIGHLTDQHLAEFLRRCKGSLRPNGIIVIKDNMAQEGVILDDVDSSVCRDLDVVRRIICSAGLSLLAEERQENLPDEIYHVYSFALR
Chain of Furin (Homo sapiens) (P09958 whole entry, looked up): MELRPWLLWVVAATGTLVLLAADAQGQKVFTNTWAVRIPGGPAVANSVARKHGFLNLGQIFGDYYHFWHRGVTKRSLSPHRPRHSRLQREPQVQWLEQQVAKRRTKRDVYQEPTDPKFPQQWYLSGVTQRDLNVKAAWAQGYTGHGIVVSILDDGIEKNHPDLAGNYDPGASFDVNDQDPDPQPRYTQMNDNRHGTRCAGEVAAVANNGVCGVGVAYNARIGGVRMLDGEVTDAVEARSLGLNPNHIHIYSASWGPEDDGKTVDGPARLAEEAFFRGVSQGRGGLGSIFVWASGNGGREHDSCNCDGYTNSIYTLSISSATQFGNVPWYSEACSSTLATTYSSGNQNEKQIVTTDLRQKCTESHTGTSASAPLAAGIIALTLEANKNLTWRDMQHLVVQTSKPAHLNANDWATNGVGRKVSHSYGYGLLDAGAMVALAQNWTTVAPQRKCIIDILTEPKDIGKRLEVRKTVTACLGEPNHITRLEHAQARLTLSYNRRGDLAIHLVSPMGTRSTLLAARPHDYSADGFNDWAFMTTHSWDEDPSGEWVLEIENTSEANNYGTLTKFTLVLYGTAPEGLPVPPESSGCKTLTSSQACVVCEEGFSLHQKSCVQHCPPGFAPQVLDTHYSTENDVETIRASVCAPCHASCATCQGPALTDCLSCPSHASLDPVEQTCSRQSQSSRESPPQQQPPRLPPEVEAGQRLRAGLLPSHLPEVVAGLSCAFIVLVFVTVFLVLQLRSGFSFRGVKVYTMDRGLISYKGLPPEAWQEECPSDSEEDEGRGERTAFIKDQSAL

For the molecule `O=c1ccc2[nH]cc(C3=CCNCC3)c2[nH]1`, the Potency was 56.2 µM (active) in assay [1]; 24.1 µM (active) with Furin (Homo sapiens); 37.7 µM (active) in assay [2]; 24.1 µM (active) in [3]; 24.1 µM (active) in assay [4].
Consider `CCCN(CCC)CCc1ccc(O)c(O)c1`, for which the Potency result in assay [1] is “inactive”.
Same read-out and setting: with `CN(N=O)c1ccc(O)c(O)c1` the figure was 35.5 µM (active).
With `N[C@@H](Cn1oc(=O)[nH]c1=O)C(=O)O`, the Potency result in assay [1] and in assay [2] was “inactive” each time.
As for `NC(=O)COc1c(F)cc(SCCNS(=O)(=O)c2ccccc2)cc1F`, the Potency result in assay [1] is “inactive”.
The same measure, in the same setting: with `CN1CC[C@@]2(C)c3cc(O)ccc3N(C)C12` (stereo partly drawn) the figure was 44.7 µM (active).
On to `CC(C)(O)[C@@H]1[C@H]2OC(=O)[C@@H]1[C@]1(O)C[C@H]3O[C@]34C(=O)O[C@H]2[C@]14C` (tested in a mixture with another compound), for which the Potency result in assay [1] is “inactive”.
Consider `NCC(CP(=O)(O)O)c1ccc(Cl)cc1` (stereo not drawn), for which the Potency result in assay [1] and in [2] was “inactive” throughout.
For `CCNC(=O)[C@H]1O[C@@H](n2cnc3c(N)ncnc32)[C@H](O)C1O` (stereo partly drawn), the Potency entry in assay [1] is “inactive”.
For the molecule `C[N+]1(C)CCC(OC(=O)C(c2ccccc2)c2ccccc2)CC1`, the Potency in assay [1] was 63.1 µM (active).
Same read-out and setting: to `NC(=O)CI` belongs 20 µM (active).
In the case of `C[N+]1(C)C2CCC1CC(OC(=O)c1c[nH]c3ccccc13)C2` (stereo not drawn), the Potency in assay [1] is 31.6 µM (active). The Potency entry in assay [2] was “inactive”.
As to `C[C@]12Cc3cn4c(nc3C=C1CCC1C2CC[C@@]2(C)[C@H]1CC[C@@]2(O)C#N)nc1ccccc14` (stereo partly drawn), the Potency entry in assay [1] is “inactive”.
On to `Nc1ncnc2c1ncn2[C@@H]1O[C@H](COP(=O)(O)CP(=O)(O)OP(=O)(O)O)C(O)[C@H]1O` (stereo partly drawn), for which the Potency result in [1] was “inactive”.
On the same count and under the same terms, with `CCCCCCCCCCCCCC(=O)O[C@@H]1[C@@H](C)[C@@]2(O)[C@@H](C=C(CO)C[C@@]3(O)C(=O)C(C)=C[C@@H]23)C2C(C)(C)[C@@]21OC(C)=O` (stereo partly drawn) the entry was “inactive”; with `N#C/C(=C/c1ccc(O)c(O)c1)C(N)=S`, 44.7 µM (active).
As for `Clc1cc(I)cc(Cl)c1NC1=NCCN1`, the Potency entry in [1] and in [2] was “inactive” each time.
Regarding `CC(N)[C@H](O)c1ccc(O)c(O)c1` (stereo partly drawn), in assay [1], the Potency was 50.1 µM (active).
As for `C[CH2][Hg][S]c1ccccc1C(=O)O`, the Potency in assay [5] is 3.29 µM (active); in assay [6], 7.37 µM (active); in assay [7], 7.37 µM (active); in assay [8], 8.27 µM (active); in [9], 2.93 µM (active); in assay [10] it was 5.22 µM (active). Further, the Potency in assay [11] was 16.5 µM (active); in [12], 8.27 µM (active); in assay [13] it was 1.17 µM (active); in assay [14], 7.37 µM (active); in assay [15], 16.5 µM (active); in [16] it was 4.14 µM (active). For the same molecule, the results for the Potency in [17], in assay [18] and in assay [19] were 2.93 µM (active), 9.27 µM (active) and 5.26 µM (active), respectively.
`NCCc1ccc(S(=O)(=O)F)cc1`: the Potency entry in assay [1] and in assay [2] was “inactive” in each case.
Take `O=[N+]([O-])c1cc(O)c(O)c([N+](=O)[O-])c1`: in [1], the Potency was 44.7 µM (active).
Turning to `CC1OC1P(=O)(O)O` (stereo not drawn), the Potency entry in assay [1] was “inactive”.
The same measure, in the same setting: to `CCN(CC)c1ncnc2c1ncn2[C@@H]1O[C@H](COP(=O)(O)OP(=O)(O)C(Br)(Br)P(=O)(O)O)[C@@H](O)[C@H]1O` belongs “inactive”; to `O=P(O)(O)C(Cl)(Cl)P(=O)(O)O`, “inactive”.
As to `C[C@H]1C2Cc3ccc(O)cc3[C@@]1(C)CCN2CC1CC1`, the Potency result in [1] and in [2] was “inactive” throughout.
As for `NCCc1c[nH]c2ccc(C(N)=O)cc12`, the Potency result in [1] is “inactive”.
Turning to `CCN1C[C@@]2(COC)C3[C@@H](OC)C4[C@H]1C3([C@@H]1C[C@@]3(O)[C@H](OC(=O)c5ccccc5)[C@@H]1[C@]4(OC(C)=O)[C@@H](O)[C@@H]3OC)[C@H](OC)C[C@H]2O`, the Potency entry in assay [1] is “inactive”.
On to `NNC(N)=O`, for which the Potency result in assay [1] and in assay [2] was “inactive” throughout.
With `CC(C)CC(NP(=O)(O)O[C@@H]1O[C@@H](C)[C@H](O)[C@@H](O)[C@H]1O)C(=O)NC(Cc1c[nH]c2ccccc12)C(=O)O` (stereo partly drawn), the Potency result in [1] is “inactive”.
For `NC(N)=Nc1ccc2[nH]c3c(c2c1)C[C@@]1(O)[C@H]2Cc4ccc(O)c5c4[C@@]1(CCN2CC1CC1)[C@H]3O5`, the Potency in [1] was 22.4 µM (active). The Potency result in assay [2] was “inactive”.
Consider `O=C1/C(=C/c2ccccc2)C[C@@]2(O)[C@H]3Cc4ccc(O)c5c4[C@@]2(CCN3CC2CC2)[C@H]1O5`, for which the Potency in assay [1] was 50.1 µM (active).
For `CCS(=O)(=O)Nc1cccc(C(=C2CCCCC2)c2cnc[nH]2)c1`, the Potency entry in [1] and in [2] was “inactive” in each case.
Turning to `NC(N)=NOCC[C@H](N)C(=O)O`, the Potency entry in assay [1] and in [2] was “inactive” throughout.
Take `CN1C2CCC1CC(OC(c1ccccc1)c1ccccc1N)C2` (stereo not drawn): the Potency result in assay [1] and in [2] was “inactive” throughout.
